The results in this text go back to ChEMBL document CHEMBL3988442, “University of Dundee, Small-Polar-MMV Screening Library” (2021).

The campaign covered roughly 48,000 compounds. About 13,000 (27%) showed an effect of 50% or more. The list shows a part of the results.

The subject of the experiment is Wolbachia pipientis. The experiment is described as follows: Anti-Wolbachia Cell-Based Screen. The settings on record: 5 µM. The format is functional. Details: scale not given: in the data most compounds retested in dose-response had high values.
In the case of `Cc1cnn(CCNCc2cc(=O)n3cc(Cl)ccc3n2)c1`, the “Percent Effect” value is listed as -2.605%.

For the molecule `COc1ccc(-n2cnnc2SCC(C)(C)O)cn1`, the “Percent Effect” value is -5.422%. Take `CC1CCCN(c2ncc(C(=O)NCc3ccc(F)c(Cl)c3)c(N)n2)C1` (stereo unspecified): the “Percent Effect” value was found to be 73.04%. As for `CCc1ncc2c(n1)CN(C(C(N)=O)c1ccccc1)CC2` (stereo unspecified), the “Percent Effect” value is -0.2058%. In the case of `Cc1nnc(CNC(C)c2cc(C)c(F)c(C)c2)s1` (stereo unspecified), the “Percent Effect” value came out at 61.57%. Under `CCOCCN1CCN(CC2(O)CCCCC2)CC1` stands -2.649%.

On to `Cc1nn(C)c(C)c1C1CCCN1Cc1noc(C2CC2)n1` (stereo unspecified), for which the “Percent Effect” value turned out to be 0.5745%.

On to `O=C(CN1CCOC1=O)N1CCc2nnc(Cc3ccccc3)n2CC1`, for which the “Percent Effect” value came out at 1.802%.

Turning to `Cc1nc(NS(=O)(=O)c2ccc(F)c(Br)c2)no1`, the “Percent Effect” value is -14.77%. In the case of `CC(CCN1CCn2nc(CNC(=O)N(C)C)cc2C1)c1ccccc1` (stereo unspecified), the “Percent Effect” value stood at -9.419%.

On to `CNC(=O)[C@H]1C[C@@H]2CN(C(=O)c3occc3C)C[C@@H]2N1S(C)(=O)=O`, for which the “Percent Effect” value amounted to 100.3%.

With `CC(C)Oc1cc(N2C[C@H](C3CC3)[C@@H](N)C2)nc(N)n1`, the “Percent Effect” value is reported as 12.97%.

For the molecule `CSc1ccc(CNC2CCCc3c2cnn3C)cc1.Cl` (stereo unspecified), the “Percent Effect” value was found to be 78.82%. Under `Nc1ccnc(CNc2cc(F)ccc2OCC2CCCO2)n1` (stereo unspecified) stands -8.979%; under `C=C(C)COc1ccccc1C(=O)N(C)C(C)c1c(C)n[nH]c1C` (stereo unspecified), -35.55%. In the case of `CCCc1nc(C)c(CN2CC3(CCOC3)CCC2=O)s1` (stereo unspecified) it was -4.631%; in that of `Cc1ccc2oc(C(=O)N3CCc4nnc(N(C)C)cc4C3)cc2n1`, -8.128%. In the case of `CCc1nc(CN(C)C2CCN(CCc3ccccn3)C2)no1` (stereo unspecified) it was 16.6%. Consider `COc1ccc(-c2ncc(-c3nccn3CCN(C)C)cn2)cc1`, for which the “Percent Effect” value is -4.545%. Under `CC(C)Oc1cccc(CNC(=O)NC(C)(C(=O)O)c2ccco2)c1` (stereo unspecified) stands 1.863%; under `CC(C)c1cc2c(s1)NC(c1ccccn1)NC2=O` (stereo unspecified), 80.13%. As to `Cc1ccc(CNC2CCCc3c2cnn3C)s1.Cl` (stereo unspecified), the “Percent Effect” value was 1.48%. In the case of `O=C(O)c1cnc(-c2cccc3c2CCNC3)c(Cl)c1` it was 123.8%; in that of `COCCN1CCc2cc(C(=O)NCC3CC3)c(NC(C)C)nc2CC1.O=C(O)C(F)(F)F.O=C(O)C(F)(F)F`, -15.94%; in that of `COc1ccc(CC(=O)N2CCN(c3nccn3C)CC2)cc1.Cl`, 92.57%. In the case of `COCCNC(=O)c1cnc(C)nc1C` it was -12.85%. As for `COc1ccc(CN(C)C(=O)NC(C)c2nncn2C)cc1F` (stereo unspecified), the “Percent Effect” value is recorded as -30.44%.

As to `Cc1cccc(CC(=O)N2CCN(c3nccn3C)CC2)c1.Cl`, the “Percent Effect” value is reported as 119.3%. Take `O=C(NC1CCCCC1)N1C[C@H]2CN(c3cnccn3)C[C@@]2(C(=O)O)C1`: the “Percent Effect” value is -17.1%.

In the case of `CCc1ncc(C(=O)N2CCOCC2CC(=O)c2ccccc2)s1` (stereo unspecified), the “Percent Effect” value is on record as -7.731%. Under `CN(CCc1cn[nH]c1)Cc1nc(Cc2cccc(C(F)(F)F)c2)no1` stands -3.312%; under `NCc1cc(NCC(c2ccccn2)N2CCOCC2)ncn1` (stereo unspecified), -3.716%; under `CN(C)c1nc2c(c(N3CCC4(CCCNC4=O)C3)n1)CCCC2` (stereo unspecified), 9.775%. Under `O=C(NCCC(=O)N1CCCc2ccccc21)c1cc(F)cc(F)c1` stands 126.9%; under `CC(C)c1noc(CS(=O)(=O)CC(=O)NCc2ccccc2)n1`, -6.671%; under `O=C(Cc1ccc2c(c1)OCCO2)N1CCCC(n2ccnc2)C1` (stereo unspecified), 5.657%. In the case of `COC(=O)Nc1cccc(C(=O)N(C)Cc2cccc(O)c2)c1` it was 89.16%; in that of `CN(Cc1cccc(F)c1)C(=O)CN1CCCCC1Cn1cncn1` (stereo unspecified), -4.656%; in that of `O=C(CN1CCc2ccccc21)NCc1ccc(Cl)cc1`, -3.042%. For `CCc1n[nH]c(C2CN(C(=O)Cc3cccs3)CCO2)n1` (stereo unspecified), the “Percent Effect” value is recorded as 122.2%. Take `CN(Cc1cc(Br)cn1C)C(=O)c1cc(Cl)ccn1`: the “Percent Effect” value is -3.777%. Under `Cc1[nH]ncc1CCCNC(=O)Nc1ccccc1` stands -6.052%.

`COc1cccc(OC)c1OCCN1C(=O)CCNC1=O`: the “Percent Effect” value is recorded as 70.56%. `CSc1ccc(CN(C(=O)c2cc[nH]n2)C2CC2)cc1`: the “Percent Effect” value is given as -13.27%. For `CC(O)CN1CCc2onc(C(c3ccccc3)c3ccccc3)c2C1` (stereo unspecified), the “Percent Effect” value is listed as -15.19%.

On to `Cc1ccc(N2CCCC3(CCN(C(=O)CC(F)(F)F)C3)C2)nn1` (stereo unspecified), for which the “Percent Effect” value was -9.607%. In the case of `CCn1ncc2c1C(COCC1CC1)CN(C(=O)c1cccs1)C2` (stereo unspecified) it was 2.096%; in that of `COCc1cncc2c1CCN(C(=O)c1ccoc1C)C2`, -16.93%. In the case of `Cc1ccc(N2CC[C@H]3OCC[C@@]3(C(=O)N(C)C)C2)nn1` it was 116.6%; in that of `O=C(O)C(F)(F)F.O=C1NC(c2ccccc2)=N[C@@]12CC[C@@H]1CN(CC3CC3)C[C@@H]12`, 1.711%. Regarding `COC[C@@]12CCO[C@@H]1CCN(C(=O)Cc1ccccc1F)C2`, the “Percent Effect” value is 7.252%. In the case of `CC(CNC(=O)C1(c2ccc(F)cc2)CC1)CN1CCCC1=O` (stereo unspecified) it was -3.318%; in that of `CC(C)OCc1nn(CC2CC2)c2c1CN(Cc1ccco1)CC2.O=C(O)C(F)(F)F`, 3.908%; in that of `COCCN1CCCC2(CCN(c3ccsc3)C2=O)C1.O=C(O)C(F)(F)F` (stereo unspecified), -26.52%. As to `CN(C)C(=O)COCC1CN(Cc2cccs2)Cc2ncn(C)c21.O=C(O)C(F)(F)F.O=C(O)C(F)(F)F` (stereo unspecified), the “Percent Effect” value stood at 100.2%. In the case of `Cc1nc(C(=O)NC2CCN(CCOc3ccc(Br)cc3)CC2)cs1` it was 6.734%; in that of `CC(C)Cn1cnnc1C1CCCN1C(=O)OC(C)(C)C` (stereo unspecified), 4.117%; in that of `Cc1cnn(C2CCCN(C(=O)c3ccc(N(C)C)nn3)C2)c1` (stereo unspecified), -2.152%. As for `NC(=O)CSc1nnc2[nH]c(=O)c3c(n12)CCCC3`, the “Percent Effect” value stood at 2.529%. Under `CCNc1cc2c(nn1)CCN(C(=O)c1ccoc1)C2` stands 77.15%; under `O=C(N1CCCC1)N1CCC[C@]2(C[C@@H](OCc3ccncc3)CO2)C1.O=C(O)C(F)(F)F`, -0.7527%. In the case of `Cn1cc(CCCNC(=O)NCC(O)c2ccsc2)cn1` (stereo unspecified) it was -8.721%.

Regarding `O=C(CN1CCCC1Cn1cccn1)NC1CCN(C2CC2)CC1` (stereo unspecified), the “Percent Effect” value is reported as -5.086%. Consider `CC(C)N(Cc1cccc(Cl)c1)Cc1nc2c(cnn2C)c(=O)[nH]1`, for which the “Percent Effect” value worked out at 119.9%. As for `CN1CC[C@H](N(Cc2ccccc2)C2COC2)C[C@H](O)C1`, the “Percent Effect” value came out at 101.7%. In the case of `Cc1noc(C)c1CN1C[C@@H](C(=O)O)[C@H](c2ccccn2)C1` it was -12.63%.
